Assay outcomes from PubChem.
Most compounds without a hit are left out; they make up all but 0.95% or so of the library.
LmPK inhibitor: qHTS Assay for Inhibitors of Leishmania Mexicana Pyruvate Kinase (LmPK) | purified LmPK, Kinase-Glo ATP luminescence, 1 h | Potency, µM (series often up to 57.5 µM), inactives show at the top dose activity change, negative = inhibition, most hits filed as inhibitors | 290,000 compounds, 0.37% hits | AID 1721, 2009
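In 50 mM imidazole pH 7.2 with 7 mM MgCl2, LmPK (0.1 nM) turned over PEP (0.5 mM) and ADP (0.1 mM) for 1 h at room temperature. Luciferase read-out of ATP.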
RE007 growth inh: qHTS Assay for Inhibitors of the HIV-1 protein Vpr; S. pombe RE007 Vpr strain, BacTiter-Glo ATP luminescence, 24 h; Potency, µM (series often up to 92.2 µM), inactives show top-dose activity change, negative = less growth, most hits filed as inhibitors; 360,000 compounds, 0.21% hits; AID 651644, 2012; active means well fitted falling curve with a large enough effect; inconclusive means small, poorly fitted or top-dose-only effect; inactive means no such curve, though single readings can be large or run the other way; further: nearly all actives have a fitted effect of over 50% in size
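Fission yeast strain RE007, carrying one chromosomally integrated HIV-1 vpr copy, was seeded at OD 0.01 in PMG+AL medium with 23 nL pinned compound. After 24 h at 30 °C and 99% humidity, viability was read by BacTiter-Glo luminescence.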
Giardia FBPA inh: qHTS Assay for Inhibitors of Fructose-1,6-bisphosphate Aldolase from Giardia Lamblia; AID 2451, 2010; purified Giardia FBPA; 290,000 compounds, 0.71% hits; Potency, µM (highest dose often 59.6 µM), for inactives: top-dose activity, negative = inhibition, actives largely listed as inhibitors; A8B2U2; further: nearly all actives have a fitted effect of over 55% in size
Target sequence (A8B2U2 whole entry, looked up): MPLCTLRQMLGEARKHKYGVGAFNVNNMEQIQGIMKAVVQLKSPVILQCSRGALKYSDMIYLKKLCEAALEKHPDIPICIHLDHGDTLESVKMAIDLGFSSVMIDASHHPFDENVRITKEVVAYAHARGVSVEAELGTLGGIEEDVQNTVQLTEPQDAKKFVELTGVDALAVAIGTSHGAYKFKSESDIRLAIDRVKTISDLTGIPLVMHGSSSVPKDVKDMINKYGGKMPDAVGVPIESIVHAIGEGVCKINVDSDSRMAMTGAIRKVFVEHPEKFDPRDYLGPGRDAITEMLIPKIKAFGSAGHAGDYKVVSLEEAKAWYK
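Giardia FBPA (40 nM reagent) was preincubated 10 min at RT with compound (up to 57.5 uM final), then substrate plus GAPDH/TPI/NAD/arsenate coupling system with diaphorase/resazurin was added; resorufin fluorescence (525/598 nm) was read after 20 min.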
TbPYK inhibitor: qHTS of Trypanosoma Brucei Inhibitors. pyruvate kinase (Trypanosoma brucei), Q57TT1. TbPYK enzyme, Kinase-Glo Plus ATP luminescence, 45 min. Potency, µM (top dose mostly 76.8 µM), for inactives: at the top dose activity, negative = inhibition, usual class: inhibitors. 410,000 compounds, 0.12% hits. AID 624173, 2012; further: nearly all actives have a fitted effect of over 50% in size
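Luminescent Kinase-Glo Plus end-point after 45 min room-temperature reaction of T. brucei pyruvate kinase started with 130 uM ADP (final). Buffer TEA 50 mM pH 7.2 with KCl, MgCl2, BSA, Tween-20; titration-based qHTS with fitted concentration-effect curves.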
Numbers without * were called inactive; ? = inconclusive; / = no result shown; [ ] = another dose, or the depositor's remark. Unless noted, the call rests on the fitted dose curve; in most records, active means well fitted curve in the direction sought with a large enough effect; inconclusive means small, poorly fitted or top-dose-only effect, or another doubt; inactive means no such curve, though single readings can be large; an effect the other way counts as inactive or inconclusive. On the % scale 0 is the no-effect control and ±100 the full control effect; potency means the concentration at half of the fitted maximal effect.

SMILES	LmPK inhibitor	RE007 growth inh	Giardia FBPA inh	TbPYK inhibitor
CC(=O)Nc1cccc(NC(=O)CSc2ccc(-c3sc(-c4ccccc4)nc3C)nn2)c1	/	/	/	1.4%
Oc1ccc2ccccc2c1/C=N/c1nccs1	-1.9%	-17.7%	/	1.0%
CCn1c(C)nc2cc(C(=O)N/N=C/c3cccc(OC)c3O)ccc21	0.7%	-15.2%	7.8%	-5.2%
c1ccc(-c2noc(-c3ccno3)n2)nc1	-8.7%	-9.6%	-2.9%	0.3%
c1ccc(-c2cn3ccccc3n2)cc1	/	-15.2%	/	-19.5%
S=C1SCN(Cc2cccs2)CN1Cc1cccs1	/	-16.5%	/	-0.3%
CN(C)S(=O)(=O)c1cccc(NC(=S)N/N=C/c2ccc(O)c(O)c2O)c1	-14.8%	-12.5%	15.8µM*	10µM*
COc1ccc(O)c(/C=N/NC(=S)Nc2cccc(S(=O)(=O)N(C)C)c2)c1	5.0%	14.6%	-4.2%	-20.2%
COc1ccccc1OCC#CCN1CCCC(C)C1 (stereo not given)	-1.2%	6.3%	?	-8.6%
Cc1ccccc1-c1noc(-c2ccc(Cl)cc2)n1	-10.0%	5.3%	0.2%	-5.6%
O=[N+]([O-])c1c(Nc2ccccn2)cc(Cl)c2nonc12	-8.7%	8.91µM*	0.446µM*	-1.7%
O=C(OCC(COC(=O)c1cccnc1)(COC(=O)c1cccnc1)COC(=O)c1cccnc1)c1cccnc1	/	/	/	1.9%
CC(c1ccccc1)n1c(-c2ccc(C(C)(C)C)cc2)n[nH]c1=S (stereo not given)	-17.5%	8.6%	12.2%	-19.1%
O=C(NC1=NCCS1)C1COc2ccccc2O1 (stereo not given)	15.8µM*	-2.4%	4.1%	-19.9%
O=c1[nH]nc(CNc2ccc(O)cc2)c2ccccc12	-9.1%	-15.9%	17.7µM*	-16.1%
Oc1ccc2ccccc2c1C=NC12CN3CCN(CN(C3)C1)C2	-3.5%	-9.1%	14.1µM*	-2.0%
O=C(NCc1ccco1)c1sc(=S)n2c1[nH]c(=O)c1ccccc12	?	-15.0%	-11.4%	-22.7%
Clc1ccc(-c2nc(-c3cnccn3)no2)cc1	7.94µM*	?	3.2%	-12.5%
COc1ccc(N2CSC3=C(C#N)C(c4cc(OC)c(OC)cc4OC)CC(=O)N3C2)c(OC)c1 (stereo not given)	-16.8%	0.4%	1.99µM*	8.91µM*
CC(C)C[C@H](NC(=O)[C@H](Cc1ccccc1)NC(=O)c1cnccn1)B(O)O	/	/	/	0.0%
COc1cccc(NC(=O)c2nn(C)cc2Br)c1	/	-5.4%	/	-20.2%
CCOc1ccc(NC(=O)Cn2sc3nc(C)cc(C)c3c2=O)cc1	-16.1%	-15.7%	-6.2%	5.62µM*
COC(=O)c1sc(NC(=O)c2cc(-c3ccccc3)nc3ccccc23)c(C#N)c1C	1.8%	4.7%	1.41µM*	?
CCOc1ccc(CNC(=O)CN2N=C(c3ccccc3)CCC2=O)cc1OC	/	/	/	2.6%
CN(C)S(=O)(=O)N(CC(=O)Nc1ccc(C(F)(F)F)cc1)c1ccccc1	/	/	/	-9.7%
SMILES	LmPK inhibitor	RE007 growth inh	Giardia FBPA inh	TbPYK inhibitor
Cc1ccc2nc(-c3ccccn3)oc2c1	15.8µM*	?	-4.4%	-25.0%
Cc1nnc(SCC2=C(C(=O)O)N3C(=O)C(NC(=O)Cn4nc(C(F)F)c(Cl)c4C)C3SC2)s1 (stereo not given)	-0.6%	0.1%	3.97µM*	-14.5%
Cc1ccc(NC(=O)CSc2nc3ncccc3[nH]2)cc1F	/	/	/	4.8%
Cc1ccccc1-c1noc(-c2ccc(O)cc2)n1	14.1µM*	?	3.8%	-27.6%
COC(=O)c1ccc(N2C(=O)CC(N3CCC(O)(c4ccc(Br)cc4)CC3)C2=O)cc1 (stereo not given)	5.4%	35.5µM*	?	-4.1%
COc1ccc(C2CC(=O)N3CN(c4ccc(C)c(Cl)c4)CSC3=C2C#N)cc1OC (stereo not given)	15.7%	7.5%	5µM*	?
Clc1nssc1=Nc1ccc(Br)cc1	1.9%	?	?	?
N/C(=N\OC(=O)c1ccccc1Cl)c1cccnc1	?	20µM*	3.6%	-1.1%
COc1ccc(C2CC(=O)N3CN(C4CCCCC4)CSC3=C2C#N)cc1 (stereo not given)	/	/	/	22.4µM*
O=C(N/N=C1/C[C@@H](O)[C@@H](O)[C@@H]2[C@@H]3C(=O)N(C[C@@H]4CCCO4)C(=O)[C@H]3CC[C@@H]12)OCc1ccccc1	/	/	1.2%[12.9 µM]	/
CCN1/C(=C/C(C)=C/c2sc3ccccc3[n+]2CC)Sc2ccccc21	-14.0%	7.08µM*	-7.7%	?
COc1cccc(-c2cn3nc4c(nc3n2)CCCC4)c1	11.2µM*	?	?	?
Clc1cccc(-c2nc(-c3ccccn3)no2)c1	10µM*	?	0.0%	-22.8%
Cc1nc(-c2coc3cc(O)c(C)cc3c2=O)cs1	7.08µM*	-25.9%	-6.3%	-9.3%
CC(C)(C)C1CCc2c(sc(NC(=O)c3ccncc3)c2C(=O)Nc2ccccc2Cl)C1 (stereo not given)	/	/	/	19.6%
COC(=O)C(NC(=S)N1CC2C[C@@H](C1)Cn1c2cccc1=O)C(C)C (stereo not given in full)	-0.5%	-3.6%	-2.1%	-4.6%
c1ccc(-c2cc(-c3nc(-c4ccccn4)no3)c3ccccc3n2)cc1	/	1.2%	/	-13.1%
O=C1CCCCCN1Sc1ccccc1	-0.3%	12.6µM*	-0.8%	-13.8%
CC(C)CNc1nc(C#N)nc(Nc2ccccc2)n1	/	/	1.9%	/
O=C(NC1CCCC1)c1sc(=S)n2c1[nH]c(=O)c1ccccc12	22.4µM*	-0.8%	-6.0%	-2.9%
CCOc1ccc(NC(=O)c2nn(C)cc2Br)cc1	31.6µM*	-3.4%	-1.3%	-14.7%
CCc1cc(-c2n[nH]c(=S)n2C(C)c2ccccc2)cs1 (stereo not given)	14.1µM*	7.9%	15.9%	-66.6%
C=C[C@@H](C1=CC(=O)C(OC)=C(OC)C1=O)c1ccccc1	/	/	22.3µM*	/
C=C1/C(=C\C=C2/CCC[C@@]3(C)[C@@H]([C@H](C)OCCC(C)(C)O)CC[C@@H]23)C[C@@H](O)C[C@@H]1O	/	/	/	3.3%
Clc1ccc(-c2cn3nc4c(nc3n2)CCCC4)cc1	14.1µM*	1.2%	?	-8.8%
CCn1cc(C(=O)OCC(=O)Nc2ccc(F)cc2F)c(=O)c2ccc(C)nc21	/	/	/	-7.8%
COC(=O)C1=C(C)NC(=O)/C1=C\c1cc(C)n(-c2cc(C)cc(C)c2)c1C	-2.7%	10µM*	-27.0%	-18.7%
